# Laboratory results from the supplement of paper PMC10849652.
# Targets with a hit are over-represented here; the source holds about 7,900 in all. About 0.6% of all pairs of compound and target were hits. A number with no mark means an inactive call.
# Tests used:
# Assay in all cases: log2 fold change, soluble protein after heating vs DMSO (PISA); higher = thermal stabilisation; K562 cells, 10 uM, 30 min; active = over 0.2 and 3.5 SD of the protein, either way, in both replicates (recomputed)
# [1] = compound: CS(=O)(=O)c1ccc(-c2cnc(N)c(C(=O)Nc3ccccc3)n2)cc1
# How it was run: (§1)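 Values are thermal stability changes relative to control samples and are taken from duplicates. They are stated as log2 fold changes. Before quantification by TMTpro 16plex LC-MS/MS with equalised channel sums, K562 cells at 2×10^6 cells/mL were treated with 10 μM compound for 30 min, heated in aliquots for 3 min across 48°C-58°C, pooled, extracted in PBS with 0.5% NP-40 at 4°C, and centrifuged at 21,000xg for 90 min to give the soluble supernatant.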
# crizotinib = compound: C[C@@H](Oc1cc(-c2cnn(C3CCNCC3)c2)cnc1N)c1c(Cl)ccc(F)c1Cl [crizotinib]
# How it was run: as §1
# [2] = compound: C[C@@H]1COCCN1C2=NC(=NC(=C2)C3(CC3)S(=O)(=O)C)C4=C5C=CNC5=CC=C4
# How it was run: as §1
# [3] = compound: C[C@H](C1=CC=C(C=C1)C(=O)NC2=C3C=CNC3=NC=C2)N
# How it was run: as §1
# duvelisib = compound: C[C@H](Nc1ncnc2nc[nH]c12)c1cc2cccc(Cl)c2c(=O)n1-c1ccccc1 [duvelisib]
# How it was run: as §1
# gandotinib = compound: Cc1cc(Nc2cc(CN3CCOCC3)c3nc(C)c(Cc4ccc(Cl)cc4F)n3n2)n[nH]1 [gandotinib]
# How it was run: as §1
# tozasertib = compound: Cc1cc(Nc2cc(N3CCN(C)CC3)nc(Sc3ccc(NC(=O)C4CC4)cc3)n2)n[nH]1 [tozasertib]
# How it was run: as §1
# [4] = compound: Cc1cc(SCc2sc(-c3ccc(C(F)(F)F)cc3)nc2C)ccc1OCC(=O)O
# How it was run: as §1
# doramapimod = compound: Cc1ccc(-n2nc(C(C)(C)C)cc2NC(=O)Nc2ccc(OCCN3CCOCC3)c3ccccc23)cc1 [doramapimod]
# How it was run: as §1
# ispinesib = compound: Cc1ccc(C(=O)N(CCCN)[C@@H](c2nc3cc(Cl)ccc3c(=O)n2Cc2ccccc2)C(C)C)cc1 [ispinesib]
# How it was run: as §1
# Sequence of UniProt O95486 (O95486 whole entry, looked up): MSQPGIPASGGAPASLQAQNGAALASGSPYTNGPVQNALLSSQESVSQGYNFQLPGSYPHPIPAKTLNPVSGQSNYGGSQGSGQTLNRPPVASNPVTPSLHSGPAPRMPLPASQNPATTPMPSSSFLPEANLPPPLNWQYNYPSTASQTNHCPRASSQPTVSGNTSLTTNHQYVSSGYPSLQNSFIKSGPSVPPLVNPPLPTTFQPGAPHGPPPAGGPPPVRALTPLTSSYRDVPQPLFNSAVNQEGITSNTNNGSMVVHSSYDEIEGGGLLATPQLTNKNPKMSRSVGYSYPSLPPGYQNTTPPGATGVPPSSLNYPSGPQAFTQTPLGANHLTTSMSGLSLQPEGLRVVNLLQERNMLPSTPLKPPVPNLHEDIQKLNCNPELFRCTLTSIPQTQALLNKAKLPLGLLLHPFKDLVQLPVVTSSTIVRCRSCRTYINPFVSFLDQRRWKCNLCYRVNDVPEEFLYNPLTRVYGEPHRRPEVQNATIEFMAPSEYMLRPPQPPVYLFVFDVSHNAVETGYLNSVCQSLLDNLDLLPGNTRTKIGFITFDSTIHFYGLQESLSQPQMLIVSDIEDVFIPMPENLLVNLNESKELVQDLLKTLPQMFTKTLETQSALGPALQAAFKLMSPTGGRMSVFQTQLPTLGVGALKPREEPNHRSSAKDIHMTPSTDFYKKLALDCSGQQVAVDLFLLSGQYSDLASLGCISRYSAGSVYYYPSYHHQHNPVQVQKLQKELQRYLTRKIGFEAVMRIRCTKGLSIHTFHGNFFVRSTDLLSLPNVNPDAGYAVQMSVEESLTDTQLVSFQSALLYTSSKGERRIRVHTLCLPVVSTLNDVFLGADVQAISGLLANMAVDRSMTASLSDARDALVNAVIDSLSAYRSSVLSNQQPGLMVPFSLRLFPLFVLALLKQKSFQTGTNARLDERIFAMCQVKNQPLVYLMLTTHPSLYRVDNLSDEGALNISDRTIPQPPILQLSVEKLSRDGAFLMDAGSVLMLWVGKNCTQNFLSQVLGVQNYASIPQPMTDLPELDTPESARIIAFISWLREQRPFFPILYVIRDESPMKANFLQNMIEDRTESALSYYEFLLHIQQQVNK
# Sequence of UniProt Q9BXP2 (Q9BXP2 whole entry, looked up): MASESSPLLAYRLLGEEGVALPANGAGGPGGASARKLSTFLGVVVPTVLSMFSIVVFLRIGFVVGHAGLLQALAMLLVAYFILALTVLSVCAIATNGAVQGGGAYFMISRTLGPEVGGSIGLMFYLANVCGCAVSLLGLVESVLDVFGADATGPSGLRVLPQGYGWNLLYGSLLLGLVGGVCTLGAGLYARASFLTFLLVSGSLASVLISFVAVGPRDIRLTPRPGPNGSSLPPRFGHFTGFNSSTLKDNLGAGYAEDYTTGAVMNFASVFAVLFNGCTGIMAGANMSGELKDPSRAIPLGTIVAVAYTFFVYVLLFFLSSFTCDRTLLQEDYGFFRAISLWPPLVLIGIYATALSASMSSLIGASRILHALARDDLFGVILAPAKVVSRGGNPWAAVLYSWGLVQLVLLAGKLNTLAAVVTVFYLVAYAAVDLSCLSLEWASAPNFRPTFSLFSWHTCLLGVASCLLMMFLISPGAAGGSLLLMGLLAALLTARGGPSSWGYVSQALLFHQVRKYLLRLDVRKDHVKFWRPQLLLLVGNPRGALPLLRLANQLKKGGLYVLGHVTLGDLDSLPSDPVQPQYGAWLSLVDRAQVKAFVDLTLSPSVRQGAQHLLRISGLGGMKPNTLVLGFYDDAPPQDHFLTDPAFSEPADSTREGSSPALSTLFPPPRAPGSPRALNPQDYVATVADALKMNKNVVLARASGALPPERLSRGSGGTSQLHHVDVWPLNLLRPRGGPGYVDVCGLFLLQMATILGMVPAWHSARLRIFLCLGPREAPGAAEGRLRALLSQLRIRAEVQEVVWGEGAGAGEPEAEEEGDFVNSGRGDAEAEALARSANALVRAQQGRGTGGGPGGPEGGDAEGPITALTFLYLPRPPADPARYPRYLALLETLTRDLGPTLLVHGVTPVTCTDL
# Sequence of UniProt Q5T160 (Q5T160 whole entry, looked up): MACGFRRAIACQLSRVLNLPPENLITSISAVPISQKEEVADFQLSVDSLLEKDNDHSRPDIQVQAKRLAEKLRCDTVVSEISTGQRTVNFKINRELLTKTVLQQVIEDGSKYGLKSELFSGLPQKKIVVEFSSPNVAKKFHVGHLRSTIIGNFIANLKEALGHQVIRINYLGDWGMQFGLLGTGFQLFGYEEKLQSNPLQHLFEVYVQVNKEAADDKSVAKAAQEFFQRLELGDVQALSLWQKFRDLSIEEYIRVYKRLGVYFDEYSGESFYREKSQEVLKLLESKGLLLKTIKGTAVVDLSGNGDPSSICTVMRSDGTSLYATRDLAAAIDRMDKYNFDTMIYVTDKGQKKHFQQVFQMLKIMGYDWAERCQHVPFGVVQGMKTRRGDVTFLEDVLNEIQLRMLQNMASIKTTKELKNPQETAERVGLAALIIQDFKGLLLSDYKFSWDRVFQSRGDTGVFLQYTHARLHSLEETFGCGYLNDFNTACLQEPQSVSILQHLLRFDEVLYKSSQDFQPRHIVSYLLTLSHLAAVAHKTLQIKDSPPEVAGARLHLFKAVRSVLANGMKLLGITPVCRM
# Sequence of UniProt O95470 (O95470 whole entry, looked up): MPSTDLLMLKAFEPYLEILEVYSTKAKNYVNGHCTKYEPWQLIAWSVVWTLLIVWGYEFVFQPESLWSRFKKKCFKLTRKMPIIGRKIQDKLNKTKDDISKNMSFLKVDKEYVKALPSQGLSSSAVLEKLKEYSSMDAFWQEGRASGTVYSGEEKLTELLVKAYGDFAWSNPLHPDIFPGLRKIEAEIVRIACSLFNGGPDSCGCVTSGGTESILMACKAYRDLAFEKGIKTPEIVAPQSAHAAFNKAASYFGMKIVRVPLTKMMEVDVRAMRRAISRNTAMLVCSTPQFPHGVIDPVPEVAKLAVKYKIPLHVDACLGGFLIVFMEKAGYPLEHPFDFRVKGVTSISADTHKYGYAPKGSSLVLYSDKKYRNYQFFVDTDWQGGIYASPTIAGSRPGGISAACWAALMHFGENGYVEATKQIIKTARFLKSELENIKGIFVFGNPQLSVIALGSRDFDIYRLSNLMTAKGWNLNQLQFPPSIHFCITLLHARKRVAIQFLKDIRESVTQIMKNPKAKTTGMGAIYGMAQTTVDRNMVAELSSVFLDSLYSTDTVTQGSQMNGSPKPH
# Sequence of UniProt Q9NTZ6 (Q9NTZ6 whole entry, looked up): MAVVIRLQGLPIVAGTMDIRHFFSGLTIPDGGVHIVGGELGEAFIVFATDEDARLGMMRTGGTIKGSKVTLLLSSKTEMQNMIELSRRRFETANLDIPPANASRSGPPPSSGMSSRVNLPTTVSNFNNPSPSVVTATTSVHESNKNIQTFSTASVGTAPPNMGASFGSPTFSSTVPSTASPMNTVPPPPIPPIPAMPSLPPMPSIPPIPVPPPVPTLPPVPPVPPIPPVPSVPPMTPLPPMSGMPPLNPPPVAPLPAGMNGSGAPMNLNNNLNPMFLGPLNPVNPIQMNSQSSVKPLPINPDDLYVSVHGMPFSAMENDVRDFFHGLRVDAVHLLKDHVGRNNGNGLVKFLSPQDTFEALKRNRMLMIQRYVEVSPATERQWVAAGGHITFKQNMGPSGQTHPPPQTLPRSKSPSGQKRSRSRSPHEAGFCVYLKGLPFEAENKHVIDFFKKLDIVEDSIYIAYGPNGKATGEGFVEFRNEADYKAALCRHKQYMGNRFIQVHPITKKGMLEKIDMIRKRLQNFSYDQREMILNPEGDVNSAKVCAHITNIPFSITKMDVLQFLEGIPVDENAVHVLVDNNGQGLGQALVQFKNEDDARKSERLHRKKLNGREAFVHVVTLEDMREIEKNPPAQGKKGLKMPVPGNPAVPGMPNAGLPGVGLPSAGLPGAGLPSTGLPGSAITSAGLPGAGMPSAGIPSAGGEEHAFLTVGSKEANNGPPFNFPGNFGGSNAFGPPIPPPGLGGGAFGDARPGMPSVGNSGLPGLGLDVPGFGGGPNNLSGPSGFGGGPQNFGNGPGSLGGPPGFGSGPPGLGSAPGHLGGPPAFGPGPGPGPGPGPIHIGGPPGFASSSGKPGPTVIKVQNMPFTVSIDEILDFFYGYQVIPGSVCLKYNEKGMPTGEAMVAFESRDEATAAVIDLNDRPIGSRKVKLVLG
# Sequence of UniProt Q5T8P6 (Q5T8P6 whole entry, looked up): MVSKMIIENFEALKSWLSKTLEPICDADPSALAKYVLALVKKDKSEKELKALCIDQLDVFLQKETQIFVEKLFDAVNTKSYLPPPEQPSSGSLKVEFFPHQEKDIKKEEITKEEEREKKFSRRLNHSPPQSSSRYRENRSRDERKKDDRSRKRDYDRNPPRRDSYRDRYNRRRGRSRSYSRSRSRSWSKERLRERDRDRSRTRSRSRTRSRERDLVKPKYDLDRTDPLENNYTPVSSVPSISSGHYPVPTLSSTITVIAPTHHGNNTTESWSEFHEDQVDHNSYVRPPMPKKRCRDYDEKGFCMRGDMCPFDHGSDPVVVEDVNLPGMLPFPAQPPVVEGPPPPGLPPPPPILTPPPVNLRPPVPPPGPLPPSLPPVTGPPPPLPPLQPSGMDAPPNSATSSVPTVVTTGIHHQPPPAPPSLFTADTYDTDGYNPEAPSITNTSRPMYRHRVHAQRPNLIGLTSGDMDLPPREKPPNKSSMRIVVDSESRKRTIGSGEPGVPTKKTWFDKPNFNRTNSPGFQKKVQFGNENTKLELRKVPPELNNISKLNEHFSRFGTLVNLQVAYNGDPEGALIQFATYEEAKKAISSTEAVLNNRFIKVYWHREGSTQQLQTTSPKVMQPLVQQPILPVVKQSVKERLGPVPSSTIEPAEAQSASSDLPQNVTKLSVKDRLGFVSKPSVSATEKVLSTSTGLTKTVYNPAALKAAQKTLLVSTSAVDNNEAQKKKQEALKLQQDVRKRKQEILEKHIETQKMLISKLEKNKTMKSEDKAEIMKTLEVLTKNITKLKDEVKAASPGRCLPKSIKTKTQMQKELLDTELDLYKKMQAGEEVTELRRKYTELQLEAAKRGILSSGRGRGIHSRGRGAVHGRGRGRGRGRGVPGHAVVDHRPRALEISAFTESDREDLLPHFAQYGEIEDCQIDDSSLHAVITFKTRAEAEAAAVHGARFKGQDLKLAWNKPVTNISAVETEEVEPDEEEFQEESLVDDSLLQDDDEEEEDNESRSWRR
Target,log2 fold change [1],log2 fold change (crizotinib),log2 fold change [2],log2 fold change [3],log2 fold change (duvelisib),log2 fold change (gandotinib),log2 fold change (tozasertib),log2 fold change [4],log2 fold change (doramapimod),log2 fold change (ispinesib)
RBM17 (UniProt Q96I25),-0.043,-0.065,0.106,0.02,0.031,-0.031,0.057,0.106,-0.028,0.007
"SART3, A0A499FI31",-0.011,0.097,0.049,-0.124,0.012,-0.056,0.078,0.051,-0.03,0.038
SH2D1B (UniProt O14796),-0.031,-0.765 (active),0.075,-0.201,0.102,-0.692,-0.479,-0.08,-0.072,0.06
RAB5IF isoform 5 (UniProt Q9BUV8),-0.036,-0.094,0.076,-0.007,0.078,0.04,-0.156,-0.002,0.025,0.157
RRAGC (UniProt Q9HB90),0.016,-0.262,0.008,-0.027,0.053,0,-0.061,-0.039,0.019,-0.153
SERINC3 (UniProt Q13530),0.15,-0.228,0.017,0.225,0.162,-0.088,0.046,0.096,-0.051,-0.17
RDH11 (UniProt Q8TC12),0.164,-0.303,0.082,0.116,0.11,0.115,-0.029,0.425 (active),0.098,-0.365
RPS16 (UniProt P62249),-0.107,0,-0.353,0.214,-0.118,0.172,0.021,-0.023,0.055,-0.088
SEC24A (UniProt O95486),0.002,-0.001,0.075,0.001,0.038,-0.148,0.018,0.084,-0.029,0.017
RSF1 (UniProt Q96T23),0.056,-0.054,-0.002,-0.058,0.108,-0.104,0.228,0.194,0.043,0.087
RBM12 (UniProt Q9NTZ6),0.079,0.005,0.16,-0.109,0.011,-0.132,0.04,0.1,-0.076,0.008
RBM8A (UniProt Q9Y5S9),0.012,0.287 (active),0.007,0.025,0.019,0.069,-0.015,0.025,-0.078,0.099
RPL38 (UniProt P63173),-0.039,-0.069,-0.258 (active),0.077,-0.064,0.144,-0.017,-0.008,0.017,-0.093
RPS5 (UniProt P46782),-0.081,0,-0.255,0.176,-0.081,0.108,0.029,0.017,0.069,-0.073
RBM26 isoform 2 (UniProt Q5T8P6),-0.012,0.03,0.374,-0.154,0.022,-0.056,0.036,0.136,-0.036,-0.089
RBM25 (UniProt P49756),-0.071,-0.052,0.09,-0.01,0.037,-0.166,-0.012,-0.074,0.057,-0.049
RABGAP1L isoform 3 (UniProt Q5R372),-0.018,0.005,-0.004,-0.138,-0.013,-0.018,-0.011,0.05,0.052,0.046
RARS2 (UniProt Q5T160),-0.026,-0.016,0.091,-0.021,0.018,-0.075,0.01,0.019,-0.017,-0.033
RPS6KA3 (UniProt P51812),0.023,-0.107,0.024,-0.177,0.02,-0.019,0.103,0.032,-0.066,-0.017
SGPL1 (UniProt O95470),0.095,0.077,-0.034,0.011,0.019,0.259,-0.089,0.024,0.084,0.077
RDH10 (UniProt Q8IZV5),-0.016,0.087,0.116,-0.011,0.015,-0.111,-0.009,-0.003,-0.016,0.036
RCN3 (UniProt Q96D15),-0.016,-0.028,-0.02,-0.041,-0.022,0.029,-0.087,-0.058,0.092,-0.033
RPS15 (UniProt P62841),0.032,0,-0.174,0.45 (active),-0.078,0.137,-0.071,-0.045,0.032,-0.003
RARS (UniProt P54136),-0.001,-0.266,-0.099,0.373,-0.069,0.018,-0.028,0.132,0.184,-0.398 (active)
SLC12A9 (UniProt Q9BXP2),-0.071,-0.315 (active),-0.022,0.016,-0.038,-0.16,0.001,-0.074,-0.012,-0.713 (active)
RAB33B (UniProt Q9H082),0.007,0.106,0.064,-0.037,0.058,-0.095,-0.032,-0.038,-0.021,-0.065
RIPK1 (UniProt Q13546),0.058,0.274,-0.01,0.09,-0.1,0.301,1.05 (active),0.118,0.031,-0.155
SETMAR (UniProt Q53H47),0.077,0.036,-0.028,0.134,-0.004,-0.129,-0.061,0.003,0.024,0.164
RPS27A (UniProt P62979),0.05,0.053,-0.229,0.088,-0.218,0.347,0.013,0,-0.049,-0.047
RRS1 (UniProt Q15050),-0.022,0,-0.365,0.304,-0.181,0.089,0.094,-0.034,0.235,0.019
